In the library only some 2.8% were active in any assay of this set; here they are far more common.
PAFAH1B3 inh: blocks human PAF acetylhydrolase 1B catalytic subunit 3; Q15102; recombinant PAFAH1B3, FP-rhodamine probe, fluorescence polarization; inhibition, % at 3.39 µM; 340,000 tested, 0.28% active; AID 492972;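 active means inhibition above the screen-wide average of all tested compounds plus 3 SD, cut at about 25% in these data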
Target sequence (Q15102 whole entry, looked up): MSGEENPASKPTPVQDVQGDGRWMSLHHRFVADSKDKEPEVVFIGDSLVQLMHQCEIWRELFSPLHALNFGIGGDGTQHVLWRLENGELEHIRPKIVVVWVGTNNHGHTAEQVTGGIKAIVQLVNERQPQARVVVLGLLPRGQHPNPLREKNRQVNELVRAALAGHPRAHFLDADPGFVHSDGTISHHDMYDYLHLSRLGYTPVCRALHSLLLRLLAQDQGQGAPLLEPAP
Fam108B inh: Fam108B inhibition, counter-screen for RBBP9 inhibitors; recombinant Fam108B, FP-Rh probe fluorescence polarization; inhibition, % at 9.51 µM; 300,000 tested, 0.33% active; AID 1947;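 active means inhibition above the screen mean inhibition plus 3 SD, computed separately per campaign, cut at about 18% in these data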;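 further: inhibitors lower polarization as less probe binds the enzyme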
pPAFAH FP inh: pPAFAH (human) enzyme inhibition. Q13093. recombinant pPAFAH, FP-rhodamine probe fluorescence polarization. inhibition, % at 3.39 µM. 330,000 tested, 1.5% active;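 active means inhibition above the mean inhibition across the screen plus 3 SD, cut at about 25% in these data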;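 further: inhibitors block binding of the rhodamine activity-based probe so polarization drops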
Target sequence (Q13093 whole entry, looked up): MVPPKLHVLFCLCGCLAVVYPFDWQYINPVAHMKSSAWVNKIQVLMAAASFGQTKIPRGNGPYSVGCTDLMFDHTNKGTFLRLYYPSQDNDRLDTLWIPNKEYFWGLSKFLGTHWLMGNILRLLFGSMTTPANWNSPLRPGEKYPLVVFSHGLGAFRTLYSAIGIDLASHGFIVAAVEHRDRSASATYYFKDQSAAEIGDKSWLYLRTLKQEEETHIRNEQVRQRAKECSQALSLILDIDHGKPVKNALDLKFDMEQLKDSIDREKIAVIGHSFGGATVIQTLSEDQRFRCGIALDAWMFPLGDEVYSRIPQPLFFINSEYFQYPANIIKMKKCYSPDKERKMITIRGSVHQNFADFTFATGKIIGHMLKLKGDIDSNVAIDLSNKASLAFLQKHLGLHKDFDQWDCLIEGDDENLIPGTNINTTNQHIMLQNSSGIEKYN
PAFAH1B2 FP inh: blocks human PAF acetylhydrolase 1b catalytic subunit 2; P68402; recombinant PAFAH1B2, FP-rhodamine activity probe, fluorescence polarization; inhibition, % at 3.39 µM; 340,000 tested, 1.2% active; AID 492953;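 active means inhibition above the mean of all tested compounds plus 3 SD, cut at about 24% in these data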
PAFAH2 FP inh: inhibitors of human PAFAH2. recombinant PAFAH2, FP-rhodamine activity probe, fluorescence polarization. inhibition, % at 3.39 µM. 340,000 tested, 0.99% active;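 active means inhibition above the mean over all tested compounds plus 3 SD, cut at about 30% in these data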;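 further: inhibitors block probe labeling of enzyme so polarization drops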
PME-1 inh: PME-1 (human) inhibition. 320,000 tested, 0.53% active. recombinant PME-1, FP-Rh probe fluorescence polarization. Q9Y570. inhibition, % at 5.9 µM. AID 2130;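 active means inhibition above the campaign mean of all compounds plus 3 SD, cut at about 26% in these data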;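 further: competitive labeling of PME-1 active site by serine hydrolase directed probe; inhibitors block probe labeling so polarization falls and inhibition rises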
Hits are given with their value.

`COc1ccc(-c2cc(-c3c(O)c(OC)c4occc4c3OC)[nH]n2)cc1` gave PAFAH1B3 inh inactive, Fam108B inh inactive, pPAFAH FP inh inactive, PAFAH1B2 FP inh inactive, PAFAH2 FP inh inactive and PME-1 inh 33.
CC(=O)CSc1cc(-c2ccccc2)nc2ncnn12 was read as PAFAH1B3 inh inactive, Fam108B inh inactive, pPAFAH FP inh inactive, PAFAH1B2 FP inh inactive, PAFAH2 FP inh inactive and PME-1 inh inactive.
For CCOc1cc(CNCCc2ccc(S(N)(=O)=O)cc2)ccc1OCc1ccc(Cl)cc1 the results were PAFAH1B3 inh inactive, Fam108B inh inactive, pPAFAH FP inh inactive, PAFAH1B2 FP inh 28, PAFAH2 FP inh inactive and PME-1 inh inactive.
For C=CCNC(=O)CSCc1ccc(Br)cc1 the results were PAFAH1B3 inh inactive, Fam108B inh inactive, pPAFAH FP inh inactive, PAFAH1B2 FP inh 26.8, PAFAH2 FP inh inactive and PME-1 inh inactive.
Screening CC1CCN(C(=S)c2ccc(N(C)C)cc2)CC1 returned PAFAH1B3 inh inactive, Fam108B inh inactive, pPAFAH FP inh inactive, PAFAH1B2 FP inh inactive, PAFAH2 FP inh inactive and PME-1 inh inactive.
For CC(C)c1ccc(OCC(=O)NC2CC(C)(C)NC(C)(C)C2)c(Br)c1 the results were PAFAH1B3 inh inactive, Fam108B inh inactive, pPAFAH FP inh inactive, PAFAH1B2 FP inh inactive, PAFAH2 FP inh inactive and PME-1 inh inactive.
For COc1ccccc1C(=O)Nc1ccnn1C1CCN(Cc2ccc3nonc3c2)CC1 the results were PAFAH1B3 inh inactive, Fam108B inh inactive, pPAFAH FP inh inactive, PAFAH1B2 FP inh inactive, PAFAH2 FP inh inactive and PME-1 inh inactive.
`O=C(CSc1n[nH]c(-c2ccncc2)n1)Nc1ccc(Cl)c(Cl)c1` gave PAFAH1B3 inh inactive, Fam108B inh inactive, pPAFAH FP inh inactive, PAFAH1B2 FP inh inactive, PAFAH2 FP inh inactive and PME-1 inh inactive.
Screening C=CCOc1cccc(C2C(C(=O)c3cc4ccccc4o3)=C(O)C(=O)N2c2cc(C)on2)c1 (stereo not drawn) returned PAFAH1B3 inh inactive, Fam108B inh inactive, pPAFAH FP inh inactive, PAFAH1B2 FP inh inactive, PAFAH2 FP inh inactive and PME-1 inh inactive.
`COc1cccc(-c2nc(NC(C)C)c3ccccc3n2)c1O` gave PAFAH1B3 inh inactive, Fam108B inh inactive, pPAFAH FP inh inactive, PAFAH1B2 FP inh inactive, PAFAH2 FP inh inactive and PME-1 inh 26.
O=C(CSc1ccc(F)cc1)Nc1ccc(Br)cc1 was read as PAFAH1B3 inh inactive, Fam108B inh inactive, pPAFAH FP inh inactive, PAFAH1B2 FP inh inactive, PAFAH2 FP inh inactive and PME-1 inh inactive.
`CC(C)(C)OC(=O)N1CCC(NC(=O)c2nc[nH]c2C(=O)N2CCN(c3ccccc3)CC2)CC1` gave PAFAH1B3 inh inactive, pPAFAH FP inh inactive, PAFAH1B2 FP inh inactive and PAFAH2 FP inh inactive.
COC(=O)c1ccc(C2Nc3cccc4cccc(c34)N2)cc1 was read as PAFAH1B3 inh inactive, Fam108B inh inactive, pPAFAH FP inh inactive, PAFAH1B2 FP inh inactive, PAFAH2 FP inh inactive and PME-1 inh 52.
Screening COc1ccc(/C=C(\NC(=O)c2ccc(C)cc2)C(=O)NCCCn2ccnc2)cc1OC returned PAFAH1B3 inh inactive, Fam108B inh inactive, pPAFAH FP inh inactive, PAFAH1B2 FP inh inactive, PAFAH2 FP inh inactive and PME-1 inh inactive.
Screening CCOc1cccc(CNc2ccc(O)cc2)c1OCc1ccc(Cl)cc1Cl returned PAFAH1B3 inh inactive, Fam108B inh inactive, pPAFAH FP inh 31.2, PAFAH1B2 FP inh inactive, PAFAH2 FP inh inactive and PME-1 inh inactive.
Screening O=C(Nc1ccc(Br)cc1)C1CCN(c2cnccn2)CC1 returned PAFAH1B3 inh inactive, Fam108B inh inactive, pPAFAH FP inh inactive, PAFAH1B2 FP inh inactive, PAFAH2 FP inh inactive and PME-1 inh inactive.
Screening COCCNC(=O)c1ccc(N2CC3CC(C2)c2cccc(=O)n2C3)c(NC(=O)c2cc(OC)cc(OC)c2)c1 (stereo not drawn) returned PAFAH1B3 inh inactive, Fam108B inh inactive, pPAFAH FP inh inactive, PAFAH1B2 FP inh inactive, PAFAH2 FP inh inactive and PME-1 inh inactive.
`COC(=O)c1ccccc1S(=O)(=O)NNC(=O)c1ccccc1-n1cccc1` gave PAFAH1B3 inh inactive, Fam108B inh inactive, pPAFAH FP inh inactive, PAFAH1B2 FP inh inactive, PAFAH2 FP inh inactive and PME-1 inh inactive.
Cc1csc(=Nc2cccnc2)n1Cc1ccco1 was read as PAFAH1B3 inh inactive, Fam108B inh inactive, pPAFAH FP inh inactive, PAFAH1B2 FP inh inactive, PAFAH2 FP inh inactive and PME-1 inh inactive.
Screening Cc1ccc(CSc2nnc(NC(=O)C3COc4ccccc4O3)s2)cc1 (stereo not drawn) returned PAFAH1B3 inh inactive, Fam108B inh inactive, pPAFAH FP inh inactive, PAFAH1B2 FP inh 30.5, PAFAH2 FP inh inactive and PME-1 inh inactive.
Screening [O-][n+]1onc2c1CCC(=N/O)/C2=N\Nc1ccccc1 returned Fam108B inh inactive, pPAFAH FP inh 41 and PME-1 inh inactive.
For CC1(OC(=O)CCc2ccccc2)C(=O)C=C2C=C(c3ccc(C#N)cc3)N(Cc3ccco3)C=C2C1=O (stereo not drawn) the results were PAFAH1B3 inh inactive, Fam108B inh inactive, pPAFAH FP inh 33, PAFAH1B2 FP inh inactive, PAFAH2 FP inh inactive and PME-1 inh inactive.
For COc1ccc(NS(=O)(=O)c2ccc(NC(=O)C(CCSC)NC(N)=O)cc2)cc1 (stereo not drawn) the results were PAFAH1B3 inh inactive, Fam108B inh inactive, pPAFAH FP inh 31.0, PAFAH1B2 FP inh inactive, PAFAH2 FP inh inactive and PME-1 inh inactive.
For O=C1COc2ccc(N3C(=O)C=CC3=O)cc2N1 the results were Fam108B inh inactive, pPAFAH FP inh inactive and PME-1 inh inactive.
COc1ccc(OC)c(C2C3=C(CC(C)(C)CC3=O)Nc3nnnn32)c1 (stereo not drawn) was read as PAFAH1B3 inh inactive, Fam108B inh inactive, pPAFAH FP inh 28.6, PAFAH1B2 FP inh inactive, PAFAH2 FP inh inactive and PME-1 inh inactive.
`COC/C=C/C1=CC2=CC(=O)C(C)(OC(=O)C3CCCC3)C(=O)C2=CO1` (stereo not drawn) gave PAFAH1B3 inh inactive, Fam108B inh inactive, pPAFAH FP inh inactive, PAFAH1B2 FP inh inactive, PAFAH2 FP inh inactive and PME-1 inh inactive.
For Cc1cccc(N=Nc2ccc(O)c3ncccc23)c1 the results were PAFAH1B3 inh inactive, Fam108B inh inactive, pPAFAH FP inh 51, PAFAH1B2 FP inh inactive, PAFAH2 FP inh inactive and PME-1 inh inactive.
For O=C(CCCc1ccccc1)Nc1cccc(C(=O)O)c1 the results were PAFAH1B3 inh inactive, Fam108B inh inactive, pPAFAH FP inh inactive, PAFAH1B2 FP inh 25, PAFAH2 FP inh inactive and PME-1 inh inactive.
O=c1[nH]nc(CNc2ccc(OC(F)(F)F)cc2)c2ccccc12 was read as PAFAH1B3 inh inactive, Fam108B inh inactive, pPAFAH FP inh inactive, PAFAH1B2 FP inh inactive, PAFAH2 FP inh inactive and PME-1 inh inactive.
